According to PubChem BioAssay (NCI):
The panel holds about 83,000 compounds, 20% with a hit somewhere; the sample as a whole holds those more often.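 Cell lines were cultured in 96-well plates, exposed to a single compound concentration, and assessed for percent growth 48 hours later.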 Unmarked numbers belong to inactive results. Activity calls are given as the source filed them. The calls were made as follows: active = growth percent below 10; inactive = the rest.

system: HL-60(TB) leukemia; experiment: NCI-60 one-dose screen, 48 h (100 = growth as untreated, 0 = no growth, -100 = all killed); conditions: 10 µM unless noted

SMILES | growth
COc1ccc(NC(=O)c2sc3nc(C)c(C(O)c4ccc(OC)cc4)cc3c2N)cc1 (stereo not given) | -59.5% (active)
CC(C)Nc1ccc(Nc2ccc(NC(C)C)cc2)cc1 | 22.1%
Cc1ccc2sc3c(NCCCN)nc4ccccc4c3c(=O)c2c1 | -27.1% (active)
COc1cc(Nc2nc3ccccc3cc2C(=O)Nc2ccc(F)c(F)c2)cc(OC)c1OC | 19.8%
O=C(Oc1ccccc1)c1ccccc1Cl | 76.4%
COCCn1cc(-c2csc(-c3c[nH]c4ccc(Br)cc34)n2)c2cccnc21 | 20.5%
CC1=NN(c2ccccc2)C(=O)/C1=C\N1CC(=O)NC1=S | 103%
O=c1[nH]c(-c2cn(-c3ccc(Cl)cc3)nn2)nc2ccccc12 | 100%
O=[N+]([O-])c1ccc(Oc2nc(Nc3ccc(O[C@H]4CO[C@H]5[C@@H]4OC[C@@H]5O)c(Cl)c3)ncc2F)c(Cl)c1 | 25.6%
O=C1NC(=O)c2c1c1c3ccccc3[nH]c1c1oc3ccc(F)cc3c21 | 99.5%
c1ccc(-c2n(Cc3ccc4ccccc4n3)c3ccccc3[n+]2Cc2ccc3ccccc3n2)cc1 | -54% (active)
Cc1ccc[n+](CCC(N)=O)c1 | 86.6%
Clc1ccc(N2CCN(CCCN3CCN(c4cccc(Cl)c4)CC3)CC2)cc1 | 17%
COc1cccc(-c2ccc3c(c2)C2CCN(Cc4ccccc4)C3C2)c1 (stereo not given) | 46.2%
S=c1ssnc1-c1cc2ccccc2o1 | 78%
CCOc1ccc2c(c1)CN(Cc1ccc(Cl)cc1)CO2 | 94.9%
N=c1c(C(=O)OCc2ccccc2)ncc(CCl)n1O | 81.4%
COc1ccc(Cc2cnc(NC(=O)c3sc4ccccc4c3Cl)s2)cc1 | -50.3% (active)
CCOC(=O)c1cnc2ccc(Br)cc2c1Nc1cccc(S(=O)(=O)NC)c1 | 119%
C[n+]1ccccc1C[n+]1ccccc1 | 90.9%

SMILES | growth
CCCN1C(=O)N(CCC)C2C1NC(=S)N2/N=C/C=C/c1ccccc1OC (stereo not given) | -42.1% (active)
c1ccc2c(c1)Sc1ccccc1S2 | 107%
CC(CN(C)C)Oc1ccccc1NC1=C(Cl)C(=O)C(Nc2ccccc2OC(C)CN(C)C)=C(Cl)C1=O (stereo not given) | -41.8% (active)
C=CCSc1nnc(COc2ccc3c(C)c(Cc4ccccc4)c(=O)oc3c2C)o1 | 96.1%
COc1ccccc1NC1=C(N2CCCCC2)C(=O)c2ccccc2C1=O | 72.6%
CCCCOC(=O)/C=C\C(=O)NC(N)=O | 56.8%
Cn1cc(-c2ccc3cc(-c4ccc(CC(=O)Nc5cc(C(C)(C)C)nn5C)cc4)cnc3c2)cn1 | 25.2%
CC1=C(C(=O)OCC2CCN(C(=O)OC(C)(C)C)CC2)[C@H](c2cccc(Br)c2)C2=C(CC(C)(C)CC2=O)N1 | -17.1% (active)
CC(COC(=O)c1ccccc1)N1CC2CCC(C1)O2 (stereo not given) | 101%
COc1ccc(/C=C2\Oc3cc(OCCCN4CCCC4)ccc3C2=O)c(OC)c1 | 96.2%
COC(=O)c1cc(O)c2cc3c(cc2c1-c1cc(OC)c(OC)c(OC)c1)OCO3 | 5.92% (active)
Oc1c(C(Nc2ccccc2Br)c2ccccc2)ccc2cccnc12 (stereo not given) | -17.8% (active)
COCCOC(=O)C1=C(C)NC(=S)NC1c1ccc2c(c1)OCO2 (stereo not given) | 92.1%
COc1ccc(NC(=O)CSc2nnc(-c3cc(-c4ccc(S(N)(=O)=O)cc4)nc4ccccc34)n2-c2ccccc2)cc1 | 65.1%
O=C(CN1CCN(c2cc3c(cc2F)c(=O)c(C(=O)O)cn3C2CC2)CC1)Nc1cc(=O)[nH]c(=O)[nH]1 | 103%
O=Nc1ccc(O)cc1 | 77%
NC1=CC(=O)C(=O)c2cccnc21 | 106%
O=C(COc1cc(O)c2c(=O)cc(-c3ccccc3)oc2c1)Nc1ccccc1 | 74.5%
Cc1c(Cl)cccc1NC(=O)c1sc2nc3c(cc2c1N)CCCC3 | 5.57% (active)
COC(=O)[C@]12CC[C@@H](C)[C@H](C)[C@@H]1C1=CC[C@@H]3[C@@]4(C)C(C=O)=C[C@@](C)(CO)[C@@H]4[C@H](O)C[C@@]3(C)[C@]1(C)CC2 | -14.4% (active)
